# In paper PMC7862700, “An all-to-all approach to the identification of sequence-specific readers for epigenetic DNA modifications on cytosine”:
# Experiments:
# Test in all cases: DAPPL (digital affinity profiling via proximity ligation, sequencing); 10 mM Tris-HCl pH 7.5, 50 mM NaCl, 1 mM DTT, 4% glycerol, room temperature, 30 min; GST-TFs on glutathione beads, 16-mer random dsDNA library, 0.1% formaldehyde crosslink after washing; high values mean tight binding
# [1] = target: T1, FEV (Homo sapiens, UniProt Q99581 1-238); conditions: protein: recombinant; tags: N-terminal GST; dsDNA, one strand shown
# T1 sequence: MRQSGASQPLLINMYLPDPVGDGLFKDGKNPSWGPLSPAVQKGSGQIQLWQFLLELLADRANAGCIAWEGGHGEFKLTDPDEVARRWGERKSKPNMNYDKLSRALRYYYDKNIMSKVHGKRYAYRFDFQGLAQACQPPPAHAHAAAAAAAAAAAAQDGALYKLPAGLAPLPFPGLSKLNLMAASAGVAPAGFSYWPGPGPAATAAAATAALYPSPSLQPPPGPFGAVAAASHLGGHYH
# Outline: (§1)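 A tag-only sample was pooled with DNA-barcoded human transcription factors that had been expressed in yeast as GST fusions and captured on glutathione beads. The pools were incubated for 30 min at room temperature with 200 nmole of a random double-stranded 16-mer DNA library in Tris/NaCl/DTT/glycerol buffer, then washed, crosslinked with 0.1% formaldehyde, proximity-ligated (BsaI/T4 ligase, 1 h, 37 °C), PCR-amplified and sequenced on an Illumina NextSeq500. Binding signal is each hexamer's read frequency for a factor divided by its frequency for the tag-only sample.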
# [2] = target: ETV5 (Homo sapiens, UniProt P41161 1-510); conditions: protein: recombinant; tags: N-terminal GST; dsDNA, one strand shown
# ETV5, sequence (P41161 whole entry): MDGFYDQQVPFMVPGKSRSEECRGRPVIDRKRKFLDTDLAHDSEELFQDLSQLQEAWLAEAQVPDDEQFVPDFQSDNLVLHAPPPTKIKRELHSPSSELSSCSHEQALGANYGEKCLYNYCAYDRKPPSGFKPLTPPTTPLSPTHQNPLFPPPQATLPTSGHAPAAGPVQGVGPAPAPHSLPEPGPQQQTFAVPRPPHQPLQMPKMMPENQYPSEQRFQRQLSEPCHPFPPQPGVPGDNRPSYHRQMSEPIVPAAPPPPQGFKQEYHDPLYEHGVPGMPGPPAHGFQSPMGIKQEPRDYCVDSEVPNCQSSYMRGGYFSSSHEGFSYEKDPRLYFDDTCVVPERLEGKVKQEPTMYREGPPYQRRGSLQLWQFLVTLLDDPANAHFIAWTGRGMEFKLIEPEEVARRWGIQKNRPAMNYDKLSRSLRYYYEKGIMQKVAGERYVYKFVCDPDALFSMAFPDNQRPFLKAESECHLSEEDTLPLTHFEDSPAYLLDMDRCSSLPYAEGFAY
# Outline: as §1
# [3] = target: HSF1 (Homo sapiens, UniProt Q00613 1-529); conditions: protein: recombinant; tags: N-terminal GST; chain copies: 3; dsDNA, one strand shown
# HSF1, sequence (Q00613 whole entry): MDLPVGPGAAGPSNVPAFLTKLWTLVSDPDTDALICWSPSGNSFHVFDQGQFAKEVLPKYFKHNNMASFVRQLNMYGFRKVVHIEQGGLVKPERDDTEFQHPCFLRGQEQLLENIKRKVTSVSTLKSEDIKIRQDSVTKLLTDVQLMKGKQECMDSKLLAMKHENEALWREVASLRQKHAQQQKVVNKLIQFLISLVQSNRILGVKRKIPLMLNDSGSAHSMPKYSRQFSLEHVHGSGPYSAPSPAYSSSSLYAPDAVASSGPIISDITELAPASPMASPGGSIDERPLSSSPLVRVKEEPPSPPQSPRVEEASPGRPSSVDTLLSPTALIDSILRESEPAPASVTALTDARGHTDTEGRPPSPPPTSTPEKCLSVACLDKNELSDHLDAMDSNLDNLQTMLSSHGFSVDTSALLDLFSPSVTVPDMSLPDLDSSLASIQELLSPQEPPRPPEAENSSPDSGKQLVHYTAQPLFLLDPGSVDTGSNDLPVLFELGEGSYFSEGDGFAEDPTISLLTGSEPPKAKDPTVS
# Outline: as §1
# [4] = target: T2, SPIC (Homo sapiens, UniProt Q8N5J4 1-248); conditions: protein: recombinant; tags: N-terminal GST; dsDNA, one strand shown
# T2 sequence: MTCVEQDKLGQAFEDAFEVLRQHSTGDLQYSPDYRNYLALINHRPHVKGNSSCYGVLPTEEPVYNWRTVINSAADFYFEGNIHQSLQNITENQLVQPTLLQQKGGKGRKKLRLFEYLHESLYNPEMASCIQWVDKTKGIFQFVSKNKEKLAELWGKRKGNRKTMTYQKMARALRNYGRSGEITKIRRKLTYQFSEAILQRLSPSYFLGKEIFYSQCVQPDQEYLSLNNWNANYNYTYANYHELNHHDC
# Outline: as §1
# [5] = target: ELF4 (Homo sapiens, UniProt Q99607 1-663); conditions: protein: recombinant; tags: N-terminal GST; dsDNA, one strand shown
# ELF4, sequence (Q99607 whole entry): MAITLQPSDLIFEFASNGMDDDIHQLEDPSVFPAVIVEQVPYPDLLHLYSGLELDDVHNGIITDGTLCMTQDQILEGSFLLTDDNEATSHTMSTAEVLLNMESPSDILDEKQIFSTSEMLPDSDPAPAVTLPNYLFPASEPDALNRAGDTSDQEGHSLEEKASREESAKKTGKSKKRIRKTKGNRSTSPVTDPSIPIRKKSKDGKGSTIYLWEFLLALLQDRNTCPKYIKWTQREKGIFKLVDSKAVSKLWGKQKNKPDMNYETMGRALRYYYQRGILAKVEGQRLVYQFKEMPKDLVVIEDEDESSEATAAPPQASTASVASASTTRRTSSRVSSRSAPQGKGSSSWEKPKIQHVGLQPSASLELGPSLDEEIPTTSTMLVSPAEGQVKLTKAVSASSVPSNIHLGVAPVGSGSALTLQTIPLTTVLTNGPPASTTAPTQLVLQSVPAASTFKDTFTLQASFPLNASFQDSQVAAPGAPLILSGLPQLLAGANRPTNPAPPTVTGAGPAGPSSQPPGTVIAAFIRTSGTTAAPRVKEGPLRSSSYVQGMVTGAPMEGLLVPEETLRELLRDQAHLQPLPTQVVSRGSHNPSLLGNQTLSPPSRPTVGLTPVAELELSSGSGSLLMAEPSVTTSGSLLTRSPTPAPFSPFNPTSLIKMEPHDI
# Outline: as §1
# [6] = target: T3, ELK4 (Homo sapiens, UniProt P28324-2 1-405); conditions: protein: recombinant; tags: N-terminal GST; dsDNA, one strand shown
# T3 sequence: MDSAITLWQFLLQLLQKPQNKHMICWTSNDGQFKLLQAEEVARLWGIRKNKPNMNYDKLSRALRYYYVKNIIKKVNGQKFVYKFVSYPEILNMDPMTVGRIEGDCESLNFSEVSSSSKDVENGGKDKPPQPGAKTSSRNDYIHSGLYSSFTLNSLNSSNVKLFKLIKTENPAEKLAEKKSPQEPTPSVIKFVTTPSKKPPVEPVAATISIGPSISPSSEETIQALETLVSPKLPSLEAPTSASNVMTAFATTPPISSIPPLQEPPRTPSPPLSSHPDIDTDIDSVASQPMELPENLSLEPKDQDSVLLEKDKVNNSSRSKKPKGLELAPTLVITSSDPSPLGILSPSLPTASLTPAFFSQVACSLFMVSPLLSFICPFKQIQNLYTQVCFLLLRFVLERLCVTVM
# Outline: as §1
# [7] = target: T4, ETV2 (Homo sapiens, UniProt O00321 1-342); conditions: protein: recombinant; tags: N-terminal GST; dsDNA, one strand shown
# T4 sequence: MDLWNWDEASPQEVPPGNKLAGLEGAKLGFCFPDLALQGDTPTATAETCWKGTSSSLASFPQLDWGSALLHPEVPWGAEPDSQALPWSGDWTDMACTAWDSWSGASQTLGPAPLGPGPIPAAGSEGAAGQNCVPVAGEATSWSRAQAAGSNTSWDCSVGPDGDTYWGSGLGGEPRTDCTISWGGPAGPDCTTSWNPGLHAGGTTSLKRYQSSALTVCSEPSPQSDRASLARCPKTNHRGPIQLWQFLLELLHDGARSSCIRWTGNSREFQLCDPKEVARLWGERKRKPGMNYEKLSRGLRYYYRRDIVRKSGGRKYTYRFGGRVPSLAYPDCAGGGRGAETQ
# Outline: as §1
# [8] = target: T5, ELF3 (Homo sapiens, UniProt P78545 1-371); conditions: protein: recombinant; tags: N-terminal GST; dsDNA, one strand shown
# T5 sequence: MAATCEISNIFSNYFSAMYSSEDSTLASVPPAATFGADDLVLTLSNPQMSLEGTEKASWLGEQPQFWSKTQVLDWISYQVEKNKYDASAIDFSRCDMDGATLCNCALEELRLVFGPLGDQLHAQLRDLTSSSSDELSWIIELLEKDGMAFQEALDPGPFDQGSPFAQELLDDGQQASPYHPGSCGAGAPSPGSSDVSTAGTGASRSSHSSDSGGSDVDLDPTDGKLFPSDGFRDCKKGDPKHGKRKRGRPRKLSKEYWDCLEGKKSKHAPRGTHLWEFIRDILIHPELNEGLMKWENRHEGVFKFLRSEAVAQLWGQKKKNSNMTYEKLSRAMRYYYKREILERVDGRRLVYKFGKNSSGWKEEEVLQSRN
# Outline: as §1
# [9] = target: CRX (Homo sapiens, UniProt O43186 1-299); conditions: protein: recombinant; tags: N-terminal GST; dsDNA, one strand shown
# CRX, sequence (O43186 whole entry): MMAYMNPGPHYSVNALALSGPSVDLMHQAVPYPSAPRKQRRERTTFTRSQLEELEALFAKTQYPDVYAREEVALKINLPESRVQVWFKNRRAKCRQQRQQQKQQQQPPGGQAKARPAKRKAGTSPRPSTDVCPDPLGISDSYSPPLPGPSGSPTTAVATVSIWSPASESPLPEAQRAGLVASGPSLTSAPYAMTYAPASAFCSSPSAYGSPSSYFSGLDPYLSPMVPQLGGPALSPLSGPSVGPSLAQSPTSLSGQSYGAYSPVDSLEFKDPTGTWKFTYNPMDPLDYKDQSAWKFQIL
# Outline: as §1
# [10] = target: ETV1 (Homo sapiens, UniProt P50549 1-477); conditions: protein: recombinant; tags: N-terminal GST; dsDNA, one strand shown
# ETV1, sequence (P50549 whole entry): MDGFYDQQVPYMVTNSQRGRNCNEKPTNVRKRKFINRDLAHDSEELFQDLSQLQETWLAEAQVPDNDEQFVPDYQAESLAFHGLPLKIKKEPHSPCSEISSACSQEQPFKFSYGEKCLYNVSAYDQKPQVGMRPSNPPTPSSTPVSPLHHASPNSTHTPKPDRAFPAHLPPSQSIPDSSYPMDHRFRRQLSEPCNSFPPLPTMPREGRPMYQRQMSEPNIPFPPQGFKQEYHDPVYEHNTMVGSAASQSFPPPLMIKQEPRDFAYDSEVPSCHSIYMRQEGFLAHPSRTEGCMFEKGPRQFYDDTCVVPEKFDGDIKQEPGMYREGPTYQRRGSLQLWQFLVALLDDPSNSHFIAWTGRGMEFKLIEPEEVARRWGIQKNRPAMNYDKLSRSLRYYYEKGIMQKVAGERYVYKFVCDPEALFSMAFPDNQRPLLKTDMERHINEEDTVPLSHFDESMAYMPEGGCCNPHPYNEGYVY
# Outline: as §1
# [11] = target: T6, ERF (Homo sapiens, UniProt P50548 1-548); conditions: protein: recombinant; tags: N-terminal GST; dsDNA, one strand shown
# T6 sequence: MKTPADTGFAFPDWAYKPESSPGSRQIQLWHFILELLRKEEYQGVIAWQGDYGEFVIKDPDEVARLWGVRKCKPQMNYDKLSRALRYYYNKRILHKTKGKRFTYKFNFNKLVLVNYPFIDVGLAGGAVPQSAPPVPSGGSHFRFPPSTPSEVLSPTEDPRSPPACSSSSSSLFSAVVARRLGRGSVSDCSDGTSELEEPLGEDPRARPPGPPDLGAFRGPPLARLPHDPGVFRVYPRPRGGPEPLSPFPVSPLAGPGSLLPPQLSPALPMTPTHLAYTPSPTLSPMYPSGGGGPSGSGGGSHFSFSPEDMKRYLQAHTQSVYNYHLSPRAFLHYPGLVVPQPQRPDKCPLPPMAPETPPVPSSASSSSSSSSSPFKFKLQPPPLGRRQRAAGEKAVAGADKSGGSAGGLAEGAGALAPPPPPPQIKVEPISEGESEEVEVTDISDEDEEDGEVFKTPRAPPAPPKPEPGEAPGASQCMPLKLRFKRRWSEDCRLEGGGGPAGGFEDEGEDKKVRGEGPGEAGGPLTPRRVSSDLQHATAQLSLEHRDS
# Outline: as §1
# [12] = target: T7, ETV3L (Homo sapiens, UniProt Q6ZN32 1-361); conditions: protein: recombinant; tags: N-terminal GST; dsDNA, one strand shown
# T7 sequence: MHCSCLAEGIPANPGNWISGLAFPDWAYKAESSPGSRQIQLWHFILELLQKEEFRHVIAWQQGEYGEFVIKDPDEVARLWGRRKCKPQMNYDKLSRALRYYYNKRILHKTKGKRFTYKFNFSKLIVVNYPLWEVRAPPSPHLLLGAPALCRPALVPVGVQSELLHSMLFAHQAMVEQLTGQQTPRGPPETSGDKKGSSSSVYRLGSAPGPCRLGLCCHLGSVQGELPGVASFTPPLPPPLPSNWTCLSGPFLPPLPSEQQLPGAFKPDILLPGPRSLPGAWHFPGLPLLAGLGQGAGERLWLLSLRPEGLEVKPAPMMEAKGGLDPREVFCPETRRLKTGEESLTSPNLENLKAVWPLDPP
# Outline: as §1
# [13] = target: T8, ETS2 (Homo sapiens, UniProt P15036 1-469); conditions: protein: recombinant; tags: N-terminal GST; dsDNA, one strand shown
# T8 sequence: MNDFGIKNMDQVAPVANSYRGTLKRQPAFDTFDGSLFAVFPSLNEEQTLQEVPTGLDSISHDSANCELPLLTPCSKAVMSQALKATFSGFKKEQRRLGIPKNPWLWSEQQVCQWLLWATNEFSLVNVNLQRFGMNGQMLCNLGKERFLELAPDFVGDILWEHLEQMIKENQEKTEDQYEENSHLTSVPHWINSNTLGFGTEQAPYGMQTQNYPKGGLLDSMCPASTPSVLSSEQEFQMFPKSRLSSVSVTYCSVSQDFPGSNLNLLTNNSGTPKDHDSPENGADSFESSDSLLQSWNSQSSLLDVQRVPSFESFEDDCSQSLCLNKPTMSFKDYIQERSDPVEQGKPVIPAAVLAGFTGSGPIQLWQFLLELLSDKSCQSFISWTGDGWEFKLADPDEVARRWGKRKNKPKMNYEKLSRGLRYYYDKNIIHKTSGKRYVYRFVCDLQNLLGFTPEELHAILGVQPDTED
# Outline: as §1
# [14] = target: T9, SPDEF (Homo sapiens, UniProt O95238 1-335); conditions: protein: recombinant; tags: N-terminal GST; dsDNA, one strand shown
# T9 sequence: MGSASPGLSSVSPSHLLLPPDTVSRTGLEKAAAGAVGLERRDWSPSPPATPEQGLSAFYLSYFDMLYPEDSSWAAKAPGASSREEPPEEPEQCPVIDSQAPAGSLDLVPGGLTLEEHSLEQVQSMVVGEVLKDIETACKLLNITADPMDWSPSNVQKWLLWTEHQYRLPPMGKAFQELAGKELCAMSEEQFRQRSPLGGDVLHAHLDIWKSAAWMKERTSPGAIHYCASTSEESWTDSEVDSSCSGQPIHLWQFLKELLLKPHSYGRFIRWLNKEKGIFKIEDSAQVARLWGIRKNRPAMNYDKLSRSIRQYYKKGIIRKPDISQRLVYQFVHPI
# Outline: as §1
# [15] = target: T10, ETV7 (Homo sapiens, UniProt Q9Y603 1-341); conditions: protein: recombinant; tags: N-terminal GST; dsDNA, one strand shown
# T10 sequence: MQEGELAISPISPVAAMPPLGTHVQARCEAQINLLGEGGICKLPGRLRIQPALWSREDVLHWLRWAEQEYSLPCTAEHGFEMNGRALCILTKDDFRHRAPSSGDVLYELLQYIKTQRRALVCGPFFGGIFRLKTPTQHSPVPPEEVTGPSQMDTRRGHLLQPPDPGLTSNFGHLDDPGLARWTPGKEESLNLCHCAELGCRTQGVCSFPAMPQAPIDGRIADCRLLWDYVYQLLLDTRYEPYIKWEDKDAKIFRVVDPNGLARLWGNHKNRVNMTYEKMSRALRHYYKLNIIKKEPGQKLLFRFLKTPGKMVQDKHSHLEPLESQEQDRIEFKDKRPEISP
# Outline: as §1
# [16] = target: T11, ELF5 (Homo sapiens, UniProt Q9UKW6-2 1-255); conditions: protein: recombinant; tags: N-terminal GST; dsDNA, one strand shown
# T11 sequence: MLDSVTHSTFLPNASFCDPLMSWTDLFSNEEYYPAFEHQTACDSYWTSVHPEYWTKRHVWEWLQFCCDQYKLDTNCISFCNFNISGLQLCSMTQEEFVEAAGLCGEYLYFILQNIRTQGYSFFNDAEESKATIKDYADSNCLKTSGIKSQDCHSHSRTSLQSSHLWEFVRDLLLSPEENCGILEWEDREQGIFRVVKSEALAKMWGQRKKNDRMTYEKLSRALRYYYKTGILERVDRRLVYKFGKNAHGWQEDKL
# Outline: as §1
# [17] = target: T12, ETV3 (Homo sapiens, UniProt P41162-2 1-143); conditions: protein: recombinant; tags: N-terminal GST; dsDNA, one strand shown
# T12 sequence: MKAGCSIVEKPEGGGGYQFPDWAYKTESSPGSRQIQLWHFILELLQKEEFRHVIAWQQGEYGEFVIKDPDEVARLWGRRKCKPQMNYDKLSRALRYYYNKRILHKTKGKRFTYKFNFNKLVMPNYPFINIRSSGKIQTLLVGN
# Outline: as §1
# [18] = target: ETV6 (Homo sapiens, UniProt P41212 1-452); conditions: protein: recombinant; tags: N-terminal GST; dsDNA, one strand shown
# ETV6, sequence (P41212 whole entry): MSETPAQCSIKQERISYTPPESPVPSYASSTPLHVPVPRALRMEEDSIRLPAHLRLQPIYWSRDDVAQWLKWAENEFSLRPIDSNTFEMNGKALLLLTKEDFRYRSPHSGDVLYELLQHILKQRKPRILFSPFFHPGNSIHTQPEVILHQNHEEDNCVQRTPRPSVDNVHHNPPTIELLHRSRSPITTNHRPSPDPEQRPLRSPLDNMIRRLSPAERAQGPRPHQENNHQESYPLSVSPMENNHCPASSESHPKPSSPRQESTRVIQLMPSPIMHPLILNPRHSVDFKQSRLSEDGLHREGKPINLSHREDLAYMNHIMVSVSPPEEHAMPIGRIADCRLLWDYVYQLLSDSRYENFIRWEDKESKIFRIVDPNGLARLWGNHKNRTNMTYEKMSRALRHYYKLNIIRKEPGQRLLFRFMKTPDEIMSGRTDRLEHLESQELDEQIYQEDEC
# Outline: as §1
sequence,measurement,setting,value
ACTTGT,binding signal,[1],"1.28 fold enrichment (6-mer frequency, TF over GST control)"
same,binding signal,[2],"1.21 fold enrichment (6-mer frequency, TF over GST control)"
same,binding signal,[3],"1.12 fold enrichment (6-mer frequency, TF over GST control)"
same,binding signal,[4],"1.08 fold enrichment (6-mer frequency, TF over GST control)"
same,binding signal,[5],"1.37 fold enrichment (6-mer frequency, TF over GST control)"
same,binding signal,[6],"1.36 fold enrichment (6-mer frequency, TF over GST control)"
same,binding signal,[7],"1.31 fold enrichment (6-mer frequency, TF over GST control)"
same,binding signal,[8],"1.16 fold enrichment (6-mer frequency, TF over GST control)"
same,binding signal,[9],"1.1 fold enrichment (6-mer frequency, TF over GST control)"
same,binding signal,[10],"1.29 fold enrichment (6-mer frequency, TF over GST control)"
same,binding signal,[11],"1.28 fold enrichment (6-mer frequency, TF over GST control)"
same,binding signal,[12],"1.23 fold enrichment (6-mer frequency, TF over GST control)"
same,binding signal,[13],"1.36 fold enrichment (6-mer frequency, TF over GST control)"
same,binding signal,[14],"1.22 fold enrichment (6-mer frequency, TF over GST control)"
same,binding signal,[15],"1.2 fold enrichment (6-mer frequency, TF over GST control)"
same,binding signal,[16],"1.28 fold enrichment (6-mer frequency, TF over GST control)"
same,binding signal,[17],"1.36 fold enrichment (6-mer frequency, TF over GST control)"
same,binding signal,[18],"1.32 fold enrichment (6-mer frequency, TF over GST control)"
